# Data published in PubChem BioAssay (NCATS).
# Values without a mark were called inactive. Records with an inconclusive call do not appear. Where a call stands in place of a potency, no number is given. Activity calls are given as the source filed them. Unless noted, the call rests on the fitted dose curve; in most records, active means well fitted curve in the direction sought with a large enough effect; inconclusive means small, poorly fitted or top-dose-only effect, or another doubt; inactive means no such curve, though single readings can be large; an effect the other way counts as inactive or inconclusive.
# Key:
# [1] = Confirmation and Secondary Assay for Modulators of Hemoglobin Beta Chain Splicing at IVS2 654 locus (AID 910);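 further: HeLa cells stably carrying EGFP split by mutant beta-globin IVS2-654 intron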
# Summary of the method: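 HeLa cells stably expressing EGFP interrupted by β-globin IVS2-654 intron, seeded overnight in Opti-MEM/2% FCS, then treated 2 days at 37 °C. Restored splicing read as total peak GFP intensity per well by laser scanning cytometry (488 nm excitation, 500–520 nm emission); 500 nM antisense PNA as control.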
# [2] = Confirmation and Secondary Assay for Modulators of Hemoglobin Beta Chain Splicing at IVS2 705 locus (AID 930);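 further: HeLa cells stably expressing the EGFP-705 splicing reporter; GFP fluorescence per well restored by corrected splicing of the IVS2-705 intron in EGFP; series mostly up to about 46 µM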
# Summary of the method: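 First, HeLa EGFP-705 cells are seeded at 500/well in Optimem with 2% FCS and left overnight. Next, compound or DMSO is added for 2 days. Finally wells are laser-scanned and total peak GFP intensity scored.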
# [3] = target: N-terminal Xaa-Pro-Lys N-methyltransferase 1 (Homo sapiens) (UniProt Q9BV86); assay: Confirmatory qHTS for Inhibitors of N-terminal methyltransferase 1 (NTMT1): MTaseGlo Assay (AID 1645874); details: NTMT1 enzyme, MTase-Glo SAH luminescence; further: potency means the concentration at half of the fitted maximal effect; nearly all actives have a fitted effect of over 65% in size
# Summary of the method: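 Room-temperature NTMT1 reaction, 30 min, with 100 uM SAM and 1 uM SPKRIA substrate; enzyme 125 nM. Read-out: MTase-Glo luminescence, normalized to no-enzyme and DMSO controls.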
# [4] = Confirmatory screen GU Rhodamine qHTS for Zika virus inhibitors qHTS (AID 1347157); further: potency means the concentration at half of the fitted maximal effect; nearly all actives have a fitted effect of over 70% in size
# Summary of the method: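 Buffer 10 mM Tris-HCl pH 8.0, 0.01% Tween 20. Unlinked protease 25 nM; compound preincubation 15 min, RT, protected from light. Substrate Rhod110, 1.5 microM; ~15% conversion in 15 min.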
# [5] = Confirmatory screen NINDS Rhodamine qHTS for Zika virus inhibitors (AID 1347161); further: potency means the concentration at half of the fitted maximal effect; nearly all actives have a fitted effect of over 60% in size
# Summary of the method: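 qHTS dose-response: 25 nM linked protease, pH 8.0 Tris/Tween buffer, cpd titration, 15 min RT preinc, 1.5 microM Rhod110 peptide, 15 min reaction (~15% conversion), Ex480/Em540; 4-parameter Hill fit.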
# [6] = Confirmatory qHTS for small molecule stabilizers of the endoplasmic reticulum resident proteome: Secreted ER Calcium Modulated Protein (SERCaMP) assay (AID 1508628); further: series mostly up to about 76 µM; nearly all actives have a fitted effect of over 40% in size
# Summary of the method: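 Reporter secretion upon ER calcium depletion (100 nM thapsigargin, 4 h, 37C) is measured as medium luminescence with coelenterazine, after 16 h compound pretreatment of SH-SY5Y-GLuc-SERCaMP cells; primary at three concentrations up to 38.3 uM, follow-up at 11 (up to 76.6 uM).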
# [7] = Cell Viability qHTS for small molecule stabilizers of the endoplasmic reticulum resident proteome (AID 1508629); details: cell viability counter-screen, 100 nM thapsigargin for final 4 h;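 further: human SH-SY5Y neuroblastoma cells carrying the GLuc-SERCaMP reporter; compound exposure about 46 h in total before the viability read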
# [8] = Confirmatory qHTS to identify inhibitors of SARS-CoV-2 cell entry (AID 1645844; calls by dose curve; further: potency means the concentration at half of the fitted maximal effect; nearly all actives have a fitted effect of over 45% in size)
# Summary of the method: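 HEK293-ACE2, overnight seeding; cpd 1 h, 37C/5% CO2; + SARS-CoV-2-S MLV PP (Wuhan-Hu-1, ΔC19); 48 h; Bright-Glo luminescence. Data normalised to S PP and bald PP wells.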
# [9] = VSVG counterscreen qHTS to identify inhibitors of SARS-CoV-2 cell entry (AID 1645847; calls by dose curve; further: potency means the concentration at half of the fitted maximal effect; nearly all actives have a fitted effect of over 65% in size)
# Summary of the method: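 HEK293-ACE2 cells (Expi293F stably expressing human ACE2) were pretreated with compound for 1 h at 37 °C, then infected with MLV-based VSV-G pseudotyped particles for 48 h. Luciferase luminescence was normalized to VSV-G PP and bald PP wells.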
# [10] = target: Nuclear receptor subfamily 1 group I member 3 (Homo sapiens) (UniProt Q14994); assay: Primary qHTS for antagonist of constitutive androstane receptor (CAR) against the NCATS DSHEA and TCM libraries (AID 1794836); further: potency means the concentration at half of the fitted maximal effect
# Summary of the method: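 HepG2-CYP2B6-hCAR cells, attached 5 h, given compounds plus CITCO agonist […], incubated 24 h at 37 C. Luciferase luminescence read, multiplexed with CellTiter-Fluor viability (Ex/Em 405/540 nm).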
# [11] = Viability counterscreen for agonist of constitutive androstane receptor (CAR) against the NCATS DSHEA and TCM libraries (AID 1794838)
# Summary of the method: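 HepG2-CYP2B6-hCAR cells (2,500/well) attached 5 h, then got compounds plus 0.75 uM PK11195 final. After 24 h at 37C, viability read by CellTiter-Fluor fluorescence (Ex/Em 405/540 nm).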
# [12] = target: Nuclear receptor subfamily 1 group I member 3 (Homo sapiens) (UniProt Q14994); assay: Primary qHTS for agonist of constitutive androstane receptor (CAR) against the NCATS DSHEA and TCM libraries (AID 1794839);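 further: HepG2 cells expressing human CAR with a CYP2B6 reporter plus PK11195 antagonist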
# Summary of the method: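 HepG2-CYP2B6-hCAR cells (2,500/well) were attached for 5 h, then treated for 24 h at 37 °C with compounds plus 0.75 µM PK11195. Luciferase luminescence (ONE-Glo) was read, with CellTiter-Fluor viability (Ex/Em 405/540 nm).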
# [13] = HepG2 viability counterscreen (readout 2: ATP content) against the NCATS DSHEA and TCM libraries (AID 1794840);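 further: HepG2 cells exposed to substances for about 24 h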
# Summary of the method: (§1)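 HepG2 cells (1,000 cells/well) attached ~4 h, then treated ~24 h at 37C with substances. Protease activity read by GF-AFC (25 uM final, 30 min, Ex/Em 380/510 nm); ATP content then by CellTiter-Glo luminescence.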
# [14] = HepG2 viability counterscreen (readout 1: protease activity) against the NCATS DSHEA and TCM libraries (AID 1794841);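 further: cells exposed to compounds for about 24 h before the protease read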
# Summary of the method: as §1
# [15] = target: Cytochrome P450 3A4 (Homo sapiens) (UniProt P08684); assay: qHTS for inhibitors of CYP3A4 against the NCATS DSHEA and TCM libraries (AID 1919971);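 further: inhibition lowers luminescence from luciferin made by CYP3A4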
# Summary of the method: (§2)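 Each CYP isoform and its pro-luciferin substrate, at isoform-specific final concentrations, were preincubated 15 min at RT with substances. NADPH regeneration solution (1x) started a 30-45 min reaction, and P450-Glo luminescence was read.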
# [16] = target: Cytochrome P450 2D6 (Homo sapiens) (UniProt P10635); assay: qHTS for inhibitors of CYP2D6 against the NCATS DSHEA and TCM libraries (AID 1919972)
# Summary of the method: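 CYP2D6 enzyme with pro-luciferin substrate in manufacturer buffer (typically 100 mM KPO4), preincubated 15 min RT with substances (most at 19.5 nM upward); NADPH regeneration system (1x) started 30–45 min RT reaction; P450-Glo luminescence read after 30 min; quinidine as intraplate control.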
# [17] = target: Cytochrome P450 2C9 (Homo sapiens) (UniProt P11712); assay: qHTS for inhibitors of CYP2C9 against the NCATS DSHEA and TCM libraries (AID 1919973);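 further: luminogenic pro-luciferin CYP2C9 substrate turned into luciferin with NADPH regeneration; series mostly up to about 34 µM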
# Summary of the method: as §2
# [18] = target: Cytochrome P450 2C19 (Homo sapiens) (UniProt P33261); assay: qHTS for inhibitors of CYP2C19 against the NCATS DSHEA and TCM libraries (AID 1919974); details: CYP2C19 enzyme inhibition, luminescence qHTS;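 further: luminescence from luciferin released by CYP2C19 oxidation of a pro-luciferin substrate; potency means the concentration at half of the fitted maximal effect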
# Summary of the method: as §2
# [19] = KB-3-1 P-gp reporter qHTS against the NCATS DSHEA and TCM libraries (AID 1919975)
# Summary of the method: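 Parental KB-3-1 human cervical adenocarcinoma cells (500 cells/well, DMEM + 10% FBS) were treated with substances for ~72 h at 37C; viability was read by CellTiter-Glo luminescence.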
# [20] = target: Cytochrome P450 1A2 (Homo sapiens) (UniProt P05177); assay: qHTS for inhibitors of CYPIA2 against the NCATS DSHEA and TCM libraries (AID 1919976); further: potency means the concentration at half of the fitted maximal effect
# Summary of the method: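 Reaction started with 1x NADPH regeneration solution and run 30-45 min, room temperature, protected from light, after compounds sat 15 min with CYP1A2 and pro-luciferin substrate. P450-Glo detection gave luminescence; furafylline served as control.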
# Sequence of Nuclear receptor subfamily 1 group I member 3 (Homo sapiens) (Q14994 whole entry, looked up): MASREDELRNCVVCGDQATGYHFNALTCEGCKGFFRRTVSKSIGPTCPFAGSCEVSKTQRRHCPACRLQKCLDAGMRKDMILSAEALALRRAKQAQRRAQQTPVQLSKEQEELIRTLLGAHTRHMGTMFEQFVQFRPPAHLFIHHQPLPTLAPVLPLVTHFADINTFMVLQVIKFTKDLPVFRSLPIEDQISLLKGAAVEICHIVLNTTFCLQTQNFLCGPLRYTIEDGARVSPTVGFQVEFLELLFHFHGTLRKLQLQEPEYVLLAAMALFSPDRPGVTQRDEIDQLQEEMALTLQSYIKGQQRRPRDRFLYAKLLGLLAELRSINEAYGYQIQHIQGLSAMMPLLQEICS
# Sequence of Cytochrome P450 2C19 (Homo sapiens) (P33261 whole entry, looked up): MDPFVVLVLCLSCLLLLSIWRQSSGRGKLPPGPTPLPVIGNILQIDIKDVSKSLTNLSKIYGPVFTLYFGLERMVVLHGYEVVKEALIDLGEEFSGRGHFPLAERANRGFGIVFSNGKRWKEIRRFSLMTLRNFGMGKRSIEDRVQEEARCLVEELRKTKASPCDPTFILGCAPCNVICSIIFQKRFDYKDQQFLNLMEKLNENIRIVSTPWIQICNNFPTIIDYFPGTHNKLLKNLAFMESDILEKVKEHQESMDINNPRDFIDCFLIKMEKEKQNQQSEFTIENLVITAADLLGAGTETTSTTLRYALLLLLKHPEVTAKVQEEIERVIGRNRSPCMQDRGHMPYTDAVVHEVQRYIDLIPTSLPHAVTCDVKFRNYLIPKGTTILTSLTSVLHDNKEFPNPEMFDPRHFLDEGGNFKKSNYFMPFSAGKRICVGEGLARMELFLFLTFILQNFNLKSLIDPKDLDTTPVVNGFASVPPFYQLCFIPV
# Sequence of Cytochrome P450 2D6 (Homo sapiens) (P10635 whole entry, looked up): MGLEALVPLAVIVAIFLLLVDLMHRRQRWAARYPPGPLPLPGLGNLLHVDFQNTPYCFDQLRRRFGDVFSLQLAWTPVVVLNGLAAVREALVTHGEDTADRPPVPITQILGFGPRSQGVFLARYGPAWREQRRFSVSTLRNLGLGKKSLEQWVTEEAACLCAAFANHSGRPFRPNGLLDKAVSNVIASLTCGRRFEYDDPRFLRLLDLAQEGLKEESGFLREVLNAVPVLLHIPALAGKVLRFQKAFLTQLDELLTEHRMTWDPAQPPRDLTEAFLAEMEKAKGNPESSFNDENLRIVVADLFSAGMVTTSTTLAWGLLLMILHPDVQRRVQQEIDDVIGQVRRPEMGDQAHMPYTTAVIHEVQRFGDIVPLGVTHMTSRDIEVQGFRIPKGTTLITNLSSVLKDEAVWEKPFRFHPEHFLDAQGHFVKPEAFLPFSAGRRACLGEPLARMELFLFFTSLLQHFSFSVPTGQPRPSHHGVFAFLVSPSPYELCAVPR
# Sequence of Cytochrome P450 3A4 (Homo sapiens) (P08684 whole entry, looked up, canonical isoform): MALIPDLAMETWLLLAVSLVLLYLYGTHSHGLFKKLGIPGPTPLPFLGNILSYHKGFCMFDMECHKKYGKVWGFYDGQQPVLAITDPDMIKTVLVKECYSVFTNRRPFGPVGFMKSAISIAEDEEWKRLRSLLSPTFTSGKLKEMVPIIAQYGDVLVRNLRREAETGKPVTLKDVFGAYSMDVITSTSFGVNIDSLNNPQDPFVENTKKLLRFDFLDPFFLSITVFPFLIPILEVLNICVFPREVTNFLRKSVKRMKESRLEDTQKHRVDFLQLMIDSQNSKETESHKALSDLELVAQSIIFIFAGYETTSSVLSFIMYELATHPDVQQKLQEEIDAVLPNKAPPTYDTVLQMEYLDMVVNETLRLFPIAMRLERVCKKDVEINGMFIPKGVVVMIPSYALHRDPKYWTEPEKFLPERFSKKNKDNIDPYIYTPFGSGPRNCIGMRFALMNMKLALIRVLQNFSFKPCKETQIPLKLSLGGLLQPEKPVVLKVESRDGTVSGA
# Sequence of Cytochrome P450 2C9 (Homo sapiens) (P11712 whole entry, looked up): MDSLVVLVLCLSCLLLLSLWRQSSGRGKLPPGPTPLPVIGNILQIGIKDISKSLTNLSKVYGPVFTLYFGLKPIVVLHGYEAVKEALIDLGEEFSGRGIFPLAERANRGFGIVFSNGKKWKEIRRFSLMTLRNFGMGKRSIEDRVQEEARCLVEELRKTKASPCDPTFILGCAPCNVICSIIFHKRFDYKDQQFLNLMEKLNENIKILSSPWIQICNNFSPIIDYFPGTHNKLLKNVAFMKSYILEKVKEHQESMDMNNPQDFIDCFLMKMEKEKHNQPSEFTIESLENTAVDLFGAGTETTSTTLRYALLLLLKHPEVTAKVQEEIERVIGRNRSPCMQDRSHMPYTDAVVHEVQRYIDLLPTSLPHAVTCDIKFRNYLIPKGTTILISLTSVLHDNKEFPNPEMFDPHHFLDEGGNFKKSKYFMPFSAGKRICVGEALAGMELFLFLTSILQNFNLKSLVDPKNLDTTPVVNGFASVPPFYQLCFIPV
# Sequence of N-terminal Xaa-Pro-Lys N-methyltransferase 1 (Homo sapiens) (Q9BV86 whole entry, looked up): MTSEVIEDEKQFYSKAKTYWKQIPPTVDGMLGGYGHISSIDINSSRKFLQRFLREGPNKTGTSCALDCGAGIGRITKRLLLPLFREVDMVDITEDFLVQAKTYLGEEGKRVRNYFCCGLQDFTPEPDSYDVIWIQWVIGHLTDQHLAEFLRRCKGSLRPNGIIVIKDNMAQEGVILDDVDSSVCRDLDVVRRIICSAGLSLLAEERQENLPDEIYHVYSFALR
# Sequence of Cytochrome P450 1A2 (Homo sapiens) (P05177 whole entry, looked up): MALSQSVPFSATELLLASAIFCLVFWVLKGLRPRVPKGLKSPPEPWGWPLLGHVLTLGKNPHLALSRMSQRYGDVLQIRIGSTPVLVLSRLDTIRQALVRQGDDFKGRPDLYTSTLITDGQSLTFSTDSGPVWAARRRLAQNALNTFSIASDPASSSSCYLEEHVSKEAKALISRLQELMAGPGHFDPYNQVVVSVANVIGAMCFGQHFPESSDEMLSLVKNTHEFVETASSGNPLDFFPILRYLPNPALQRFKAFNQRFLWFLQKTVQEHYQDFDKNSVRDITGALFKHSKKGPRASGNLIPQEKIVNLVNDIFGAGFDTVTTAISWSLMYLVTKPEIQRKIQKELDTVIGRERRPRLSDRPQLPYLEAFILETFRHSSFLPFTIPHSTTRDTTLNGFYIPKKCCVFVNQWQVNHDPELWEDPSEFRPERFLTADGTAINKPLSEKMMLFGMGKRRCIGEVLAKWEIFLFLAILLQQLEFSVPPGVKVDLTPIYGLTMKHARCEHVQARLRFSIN
smiles,measurement,setting,value
CC1CCCC(=O)CCC/C=C/c2cc(O)cc(O)c2C(=O)O1 (stereo not given),Potency,[1],inactive
same,outcome,[2],inactive
same,Potency,[3],15.8 µM (active)
CNc1ccc2oc(C[C@H]3O[C@@]4(CC[C@H]3C)O[C@H](C(C)C(=O)c3ccc[nH]3)[C@H](C)C[C@H]4C)nc2c1C(=O)O (stereo not given in full),Potency,[4],13.9 µM (active)
same,Potency,[5],31.2 µM (active)
C[C@H]1CCC/C=C/C2C[C@H](O)C[C@H]2[C@H](O)/C=C/C(=O)O1 (stereo not given in full),Potency,[6],inactive
same,max response,[7],21.4%
same,Potency,[8],0.857 µM (active)
same,Potency,[9],0.857 µM (active)
C=C(CO)C(=O)O[C@H]1CC(=C)[C@@H]2C[C@H](O)C(=C)[C@@H]2[C@H]2OC(=O)C(=C)[C@@H]21,Potency,[10],22.4 µM (active)
same,outcome,[11],inactive
same,outcome,[12],inactive
same,outcome,[13],inactive
same,outcome,[14],inactive
same,outcome,[15],inactive
same,outcome,[16],inactive
same,outcome,[17],inactive
same,Potency,[18],2.24 µM (active)
same,outcome,[19],inactive
same,Potency,[20],2.51 µM (active)
